Assay results as given in PubChem BioAssay AID808 (Columbia University Molecular Screening Center, 2007).
Out of some 93,000 compounds screened, about 180 (0.19%) were called active.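 How the source made its calls: active means activation above the screen mean plus 3 SD, with well images confirming the hit on visual review (cut at about 28% in these data, passing the limit was not always enough); inconclusive means activation above that limit but images do not confirm it; inactive means activation not above that limit.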 Many of the other results were omitted from the sample, so actives are more common in it than they were.

assay: potentiators of TNFa-induced VCAM1 expression, primary screen, imaging, HUVEC, TNFa stimulus, immunofluorescence (AID 808); settings: HUVEC TNFa-stimulated VCAM-1 immunofluorescence, high-content imaging; at 2 µM; hits give high values; scaled per plate to unstimulated/TNFa-only wells;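 further: signal is the number of cytoplasmic VCAM-1 stained grains per positive cell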

Row | SMILES | activation
1 | CSCc1cc(N2CCOCC2)nc(SCc2ccc(Cl)cc2Cl)n1 | -7.6% (inactive)
2 | Cc1[nH]n(-c2ccc(Cl)cc2)c(=O)c1/C=N/n1c(C)nc2ccccc2c1=O | 9.2% (inactive)
3 | O=C1CC(Sc2ncn[nH]2)C(=O)N1c1ccccc1 (configuration not stated) | 4.7% (inactive)
4 | Cc1cccc2cc(CN(Cc3ccc4c(c3)OCO4)Cc3nnnn3C3CCCC3)c(=O)[nH]c12 | 37.5% (active)
5 | COc1cc(C)nc(N2CCCC(C(=O)NCC(C)C)C2)n1 (configuration not stated) | 5.6% (inactive)
6 | Cc1noc(C)c1CSCC(=O)Nc1nc2ccc(Oc3ccccc3)cc2s1 | -4.3% (inactive)
7 | COc1cc(/C=N\NC(=O)C2C(=O)NCC2c2ccccc2)cc(OC)c1O (configuration not stated) | -1.5% (inactive)
8 | O=C(CS(=O)(=O)Cc1ccccc1)NCC1CCCO1 (configuration not stated) | 24.8% (inactive)
9 | CCCN1C(=O)C(NC(C)=O)c2cc(OC)ccc21 (configuration not stated) | -5.9% (inactive)
10 | COC(=O)c1sc2ncccc2c1OCc1ccc(Cl)cc1Cl | -10.3% (inactive)
11 | Cc1cc(Cl)c(S(=O)(=O)NCC2CCCO2)cc1OCC(N)=O (configuration not stated) | 25.1% (inactive)
12 | CC1=NN(C(C)C)C(=O)C1 | 25% (active)
13 | C=C(Cl)COC(=O)C1C2C=CC(C2)C1C(=O)O (configuration not stated) | 12.1% (inactive)
14 | Cc1cc(C)n(-c2nc(O)cc(=O)[nH]2)n1 | -0.9% (inactive)
15 | CCN(CC)P(=O)(/C(Cl)=C\Nc1c(C)n(C)n(-c2ccccc2)c1=O)N(CC)CC | 10.1% (inactive)
16 | CCOC(=O)c1sc(NC(=S)n2cc(C)cn2)c(C(=O)OCC)c1C | -0.6% (inactive)
17 | Cc1cc(=O)oc2cc(OCC3CC(c4ccccc4Cl)=NO3)ccc12 (configuration not stated) | -59.7% (inactive)
18 | CCOC(=O)N1CCC(NC(=O)c2ccc3nc(N4CCOCC4)sc3c2)CC1 | -2.2% (inactive)
19 | CCc1ccc2oc(=O)cc(CN3CCCCC3C)c2c1 (configuration not stated) | -6.7% (inactive)
20 | Cc1ccc(F)cc1NC(=O)c1ccc2c(c1)OCO2 | -96.8% (inactive)
21 | CCCNS(=O)(=O)c1ccc2c(c1)CCCN2C(C)=O | -100% (inactive)

Row | SMILES | activation
22 | CCOCc1nnc(NC(=O)CSc2ccc(C)cc2)s1 | 5.6% (inactive)
23 | Cc1cc(=O)oc(C)c1C(=O)NC1CC(C)(C)NC(C)(C)C1 | 12.6% (inactive)
24 | O=C(NCCN1CCOCC1)[C@H](Cc1ccccc1)N1C(=O)c2ccccc2C1=O | -8.5% (inactive)
25 | O=C(CSCc1ccccc1Cl)NNC(=O)c1ccccc1 | -5.4% (inactive)
26 | C/C(=N\NC(=O)c1ccc(C)cc1)C1C(=O)c2ccccc2C1=O | -6.4% (inactive)
27 | Cc1n[nH]c(C)c1S(=O)(=O)N1CCCC(C(=O)NCC2COc3ccccc3O2)C1 (configuration not stated) | -3.9% (inactive)
28 | CCCN1C(=O)C(NS(=O)(=O)c2ccc(N)cc2)(C(F)(F)F)C(C(=O)OC)=C1C (configuration not stated) | 1.5% (inactive)
29 | Cc1c(C(=O)OCC(=O)N(CCC#N)c2ccccc2)oc2c1ccc1ccccc12 | -4.9% (inactive)
30 | CCOC(=O)CCc1c(C)c(C#N)c2[nH]c3ccccc3n2c1=O | 0.5% (inactive)
31 | COc1cccc(C(=O)Nc2ccc(NC(=O)c3ccco3)cn2)c1 | 8.2% (inactive)
32 | COc1ccccc1NC1=NC(c2ccc(Cl)cc2)N=C(N)N1 (configuration not stated) | -12.5% (inactive)
33 | CC(c1ccccn1)N(CCN(C)C)C(=S)Nc1ccccc1F (configuration not stated) | 1.7% (inactive)
34 | O=C1c2ccccc2C2=Nc3ccccc3SC(c3ccccc3F)C12 (configuration not stated) | -0.2% (inactive)
35 | CC(=O)Nc1ccc(S(=O)(=O)N2CCN(C(=O)c3ccccc3F)CC2)cc1 | -7.6% (inactive)
36 | CC(C)C(=O)N1CCN(c2nc(-c3ccccc3)c3c(c2C#N)CC(C)(C)OC3)CC1 | -36.7% (inactive)
37 | O=C(Nc1ccc(F)cc1)c1cccnc1N1CCOCC1 | -3.5% (inactive)
38 | C/C(=C\C(=O)c1cccnc1)Nc1ccc(C)c(C)c1 | -89.1% (inactive)
39 | CC(C)Nc1nc(N(c2ccccc2)c2ccccc2)nc(-n2ccnc2)n1 | 3.2% (inactive)
40 | COc1ccc(Cl)cc1C(=O)NCC#N | 5.7% (inactive)
41 | Cc1cccc(OCCCC(=O)Nc2ccc(S(=O)(=O)N3CCCC3)cc2)c1 | -20.4% (inactive)
42 | O=C(c1ccco1)N1CCN(CC(=O)N(C2CCCCC2)C2CCS(=O)(=O)C2)CC1 (configuration not stated) | -39.3% (inactive)

Row | SMILES | activation
43 | Cc1[nH]c2ccccc2c1C(=O)CSCC(=O)O | 4.2% (inactive)
44 | Cc1ccc(S(=O)(=O)NC(=O)N2CCCC(C)(C)C2)cc1 | 4.1% (inactive)
45 | CC(C)N1C(=O)C2C(C(=O)NC3CCCCC3)C3C=CC2(O3)C1C(=O)NC1CCCC1 (configuration not stated) | -10.8% (inactive)
46 | Cc1ccc(S(=O)(=O)N(CC(=O)NCCSC2CCCCC2)c2ccccc2F)cc1 | 8.5% (inactive)
47 | CCOC(=O)N1CCN(C(=O)CN(c2ccc(C)c(C)c2)S(=O)(=O)c2ccccc2)CC1 | 0.5% (inactive)
48 | CSc1nc2ccccc2cc1/C=C(\C#N)c1ccc(Cl)cc1Cl | -3.2% (inactive)
49 | CC1(C)OC(=O)N2CCc3ccccc3C21C (configuration not stated) | 0.2% (inactive)
50 | CCOc1ccc(NC(=O)CCC(=O)n2nc(C)cc2C)cc1 | -6.7% (inactive)
51 | CC1(C)C/C(=C(/C#N)C(N)=O)CCO1 | 3.2% (inactive)
52 | Cc1ccc(-n2nc3ccc(NC(=O)/C=C/c4ccco4)cc3n2)cc1C | -46.8% (inactive)
53 | O=C(Nc1ncc2c(n1)CC(c1ccco1)CC2=O)c1ccc(Cl)cc1 (configuration not stated) | -91.4% (inactive)
54 | Cc1ccc(OCC(O)CN2CCN(CC(O)COc3ccc(C)cc3Cl)CC2)c(Cl)c1 (configuration not stated) | -1.2% (inactive)
55 | COc1ccc(-n2nnnc2SCC(=O)c2ccc(OC)c(OC)c2)cc1 | -6.6% (inactive)
56 | O=C(CCCn1c(=O)[nH]c2cc(Cl)ccc2c1=O)NCCN1CCN(c2ccccc2)CC1 | 4% (inactive)
57 | C=C(C)CNC(=S)/N=c1\scc(C)n1CC | -4.4% (inactive)
58 | CCCc1cc(=O)[nH]c(SCc2ccc(C#N)cc2)n1 | -3% (inactive)
59 | Cc1ccc(C(=O)Nc2ccc3c(c2)OCO3)cc1S(=O)(=O)N1CCCCC1 | 7.1% (inactive)
60 | Cc1ccc2c(c1)sc1ncc(NC(=O)c3ccccc3)c(=O)n12 | -3.1% (inactive)
61 | COC(=O)c1ccc(NC(=O)Nc2ccc(C)cc2)cc1 | -1.4% (inactive)
62 | NC(=O)COc1ccc2c3c(c(=O)oc2c1)CCCCC3 | -35% (inactive)
